# Measured values reported in a collection of fitness landscapes (doi:10.1126/science.1257360).
# The full ranking holds about 140,000 sequences; the median of “enrichment ratio after two sorts for PhoP signalling” is about 0, and the highest 2% start at about 11. This excerpt belongs to a sample that is enriched for the highest values.
# B1: PhoQ; a variant is named by its letters at X, in order, P23837 (parent)
# chain: MKKLLRLFFPLSLRVRFLLATAAVVLVLSLAYGMVALIGYSVSFDKTTFRLLRGESNLFYTLAKWENNKLHVELPENIDKQSPTMTLIYDENGQLLWAQRDVPWLMKMIQPDWLKSNGFHEIEADVNDTSLLLSGDHSIQQQLQEVREDDDDAEMTHSVAVNVYPATSRMPKLTIVVVDTIPVELKSSYMVWSWFIYVLSANLLLVIPLLWVAAWWSLRPIEALAKEVRELEEHNRELLNPATTRELTSLVRNLNRLLKSERERYDKYRTTLTDLTHSLKTPLXXLQXXLRSLRSEKMSVSDAEPVMLEQISRISQQIGYYLHRASMRGGTLLSRELHPVAPLLDNLTSALNKVYQRKGVNISLDISPEISFVGEQNDFVEVMGNVLDNACKYCLEFVEISARQTDEHLYIVVEDDGPGIPLSKREVIFDRGQRVDTLRPGQGVGLAVAREITEQYEGKIVAGESMLGGARMEVIFGRQHSAPKDE
# Variants of: B1
# Experiment: enrichment ratio after two sorts for PhoP signalling (ratio (wild type AVST 3.29)); higher = more functional
# Conditions: with PhoP (E. coli)
row,Variant,enrichment ratio
1,HKPF,≤ 0.25
2,EDLF,≤ 0.25
3,GLPS,≤ 0.25
4,PYPA,≤ 0.25
5,KRQM,≤ 0.25
6,HDQM,≤ 0.25
7,YYGF,≤ 0.25
8,YSDV,≤ 0.25
9,VFWT,≤ 0.25
10,GQSM,20.5
11,FVSM,≤ 0.25
12,MASM,16.9
13,MQSM,8.88
14,MESM,19
15,MRSM,≤ 0.25
16,MVSM,12.3
17,MVTM,3.98
18,GVSM,0.841
19,FQSM,≤ 0.25
20,GYSM,≤ 0.25
21,MVHF,0.626
22,LDIM,≤ 0.25
23,MSCN,1.97
24,THNV,≤ 0.25

row,Variant,enrichment ratio
1,ILTF,0.323
2,GVMY,≤ 0.25
3,KDHR,≤ 0.25
4,NESF,≤ 0.25
5,GSQM,≤ 0.25
6,GSSM,11.2
7,TESM,30
8,GESM,17.3
9,GEHF,≤ 0.25
10,QESF,≤ 0.25
11,NESM,≤ 0.25
12,QESM,5.67
13,GSSF,0.449
14,GESF,0.55
15,TESF,11.5
16,TLHH,≤ 0.25
17,FQMV,0.463
18,MHQA,≤ 0.25
19,NHWK,≤ 0.25
20,ITGV,≤ 0.25
21,NASM,≤ 0.25
22,KASM,≤ 0.25
23,TASM,13.4
24,AEWF,≤ 0.25

row,Variant,enrichment ratio
1,WRRW,≤ 0.25
2,TKND,12.6
3,MKND,≤ 0.25
4,SHND,≤ 0.25
5,NHND,≤ 0.25
6,AKND,≤ 0.25
7,THND,29.6
8,DRLD,≤ 0.25
9,HSGG,≤ 0.25
10,FKNI,≤ 0.25
11,NEDI,≤ 0.25
12,NKAR,≤ 0.25
13,FVHD,≤ 0.25
14,WDYC,≤ 0.25
15,AMNL,3.05
16,AMTE,15.1
17,AITE,≤ 0.25
18,AMIE,≤ 0.25
19,AMCS,5.27
20,AMCL,15.7
21,AMCI,14.1
22,AMCK,≤ 0.25
23,NMCL,≤ 0.25
24,AMPE,≤ 0.25

row,Variant,enrichment ratio
1,AKTE,≤ 0.25
2,AMCE,67.3
3,PGVP,≤ 0.25
4,HSSS,≤ 0.25
5,DNCF,≤ 0.25
6,HRPL,≤ 0.25
7,NSCR,≤ 0.25
8,ILKS,≤ 0.25
9,APIM,≤ 0.25
10,QGSM,9.07
11,AMPI,0.985
12,AMPA,≤ 0.25
13,AMCA,19.4
14,MMHC,≤ 0.25
15,GDIQ,17.5
16,GDHQ,≤ 0.25
17,GDLT,≤ 0.25
18,GDHP,1.16
19,GNIQ,9.19
20,GDNT,≤ 0.25
21,GQIQ,14.9
22,NQIQ,≤ 0.25
23,GDIT,14
24,VNKQ,≤ 0.25

row,Variant,enrichment ratio
1,GRCH,≤ 0.25
2,YDLC,≤ 0.25
3,IFMM,≤ 0.25
4,TGLM,26.9
5,NGLM,13.2
6,HGLM,16.4
7,RGLM,≤ 0.25
8,SGFA,≤ 0.25
9,SGFM,5.94
10,AGLM,6.12
11,GGLM,2.85
12,SGLM,17.9
13,HRLM,≤ 0.25
14,CFLM,≤ 0.25
15,HFLM,≤ 0.25
16,RWIP,≤ 0.25
17,VHKL,≤ 0.25
18,MHLQ,≤ 0.25
19,DMYA,≤ 0.25
20,SEHG,≤ 0.25
21,VTGQ,≤ 0.25
22,YERP,≤ 0.25
23,RWVH,≤ 0.25
24,EIKR,≤ 0.25

row,Variant,enrichment ratio
1,WPFI,≤ 0.25
2,MTAY,4.94
3,IGLM,14
4,IGLA,≤ 0.25
5,IGFA,≤ 0.25
6,QFWE,≤ 0.25
7,ANCE,56
8,ANHE,≤ 0.25
9,TGII,≤ 0.25
10,ANCA,44.6
11,AKSE,≤ 0.25
12,AGII,33.2
13,AGID,≤ 0.25
14,ANHV,≤ 0.25
15,ADSE,≤ 0.25
16,ANSE,11.5
17,ANIE,≤ 0.25
18,ANPI,≤ 0.25
19,LPYL,≤ 0.25
20,MLTL,8.8
21,YPKQ,≤ 0.25
22,RNCE,≤ 0.25
23,IICI,≤ 0.25
24,MPFW,≤ 0.25

row,Variant,enrichment ratio
1,LFPW,≤ 0.25
2,RNAC,≤ 0.25
3,NMMW,≤ 0.25
4,QIFK,≤ 0.25
5,QINA,≤ 0.25
6,QQLA,≤ 0.25
7,PAGS,≤ 0.25
8,ANLC,22.4
9,ANHF,≤ 0.25
10,ADMV,35.3
11,FDMV,≤ 0.25
12,ANFA,≤ 0.25
13,ANCI,19.9
14,ANLH,13
15,ADLH,5.09
16,AHLC,≤ 0.25
17,GNLH,1.09
18,LNLC,≤ 0.25
19,AIMV,5.05
20,MAIR,≤ 0.25
21,TWDF,≤ 0.25
22,QNMP,≤ 0.25
23,QKNG,≤ 0.25
24,VWKN,≤ 0.25

row,Variant,enrichment ratio
1,TWHE,≤ 0.25
2,ANAW,≤ 0.25
3,EGLC,≤ 0.25
4,LNSI,≤ 0.25
5,GNSI,4.37
6,ADYV,≤ 0.25
7,ANYR,≤ 0.25
8,AIIV,3.98
9,AGWV,≤ 0.25
10,AGIV,14.4
11,ANSI,18
12,ADNS,≤ 0.25
13,ADIV,12.5
14,ANNS,12.9
15,AGIS,2.92
16,EFTF,≤ 0.25
17,GVQP,≤ 0.25
18,PEHG,≤ 0.25
19,WTQP,≤ 0.25
20,TWFQ,≤ 0.25
21,QNLY,≤ 0.25
22,KERI,≤ 0.25
23,KAIG,≤ 0.25
24,RCHM,≤ 0.25

row,Variant,enrichment ratio
1,ANHN,≤ 0.25
2,ANIS,4.66
3,ANIV,13.7
4,HKAP,≤ 0.25
5,SKLF,11
6,SKLA,8.7
7,SKVA,1.14
8,SKLM,16.3
9,SKVM,19.7
10,NDKA,≤ 0.25
11,ITMN,≤ 0.25
12,VVYG,≤ 0.25
13,VHNY,≤ 0.25
14,HMES,≤ 0.25
15,AGTS,7.67
16,AGTM,16.2
17,SPNM,≤ 0.25
18,YWTM,≤ 0.25
19,SPTM,≤ 0.25
20,KSTM,≤ 0.25
21,RGTM,≤ 0.25
22,TVTM,16.6
23,TVNM,13.5
24,FVNM,≤ 0.25

row,Variant,enrichment ratio
1,GGTM,1.63
2,TGTM,15
3,DANA,≤ 0.25
4,MGIR,≤ 0.25
5,PYLL,≤ 0.25
6,VWQC,≤ 0.25
7,KPYK,≤ 0.25
8,NMSK,≤ 0.25
9,GWYP,≤ 0.25
10,NKWL,≤ 0.25
11,YWTA,≤ 0.25
12,KAGY,≤ 0.25
13,TAGY,34.1
14,TAYI,10.2
15,TAAY,15.7
16,NAGY,≤ 0.25
17,TAPY,≤ 0.25
18,NVMG,≤ 0.25
19,SYKQ,≤ 0.25
20,DDMM,≤ 0.25
21,FLYG,≤ 0.25
22,YCDY,≤ 0.25
23,PSFY,≤ 0.25
24,WEWY,≤ 0.25

row,Variant,enrichment ratio
1,VFIN,≤ 0.25
2,YVGY,≤ 0.25
3,HIQN,≤ 0.25
4,TNWE,≤ 0.25
5,MNWI,6.11
6,MNWE,17.9
7,MNWG,15.6
8,MNHG,≤ 0.25
9,MNIE,≤ 0.25
10,MNVG,≤ 0.25
11,MNWN,15.4
12,MNQN,≤ 0.25
13,TSGQ,7.96
14,PQQF,≤ 0.25
15,WRDC,≤ 0.25
16,YILM,12.1
17,WALM,6.02
18,HPLM,≤ 0.25
19,YELS,14.9
20,HALM,14.3
21,KALM,≤ 0.25
22,YEWI,≤ 0.25
23,QPLM,≤ 0.25
24,HYLM,≤ 0.25

row,Variant,enrichment ratio
1,YELA,≤ 0.25
2,TALM,15.3
3,YIGM,0.38
4,SGGE,≤ 0.25
5,MSWN,8.63
6,TQHK,≤ 0.25
7,KKLF,≤ 0.25
8,HYYY,≤ 0.25
9,VMNW,≤ 0.25
10,NFPM,≤ 0.25
11,MDYM,≤ 0.25
12,TGWM,0.965
13,FLTQ,≤ 0.25
14,HCKA,≤ 0.25
15,FSYE,≤ 0.25
16,AKLM,12.4
17,NALM,5.51
18,PKLM,≤ 0.25
19,WKLM,≤ 0.25
20,VLLM,0.26
21,VALM,16.8
22,AALM,14.8
23,VILM,1.31
24,YALM,12.7

row,Variant,enrichment ratio
1,YWLM,≤ 0.25
2,RGGT,≤ 0.25
3,TCHA,≤ 0.25
4,ESLN,≤ 0.25
5,AYSD,≤ 0.25
6,WYCA,≤ 0.25
7,QFWH,≤ 0.25
8,FYES,≤ 0.25
9,YMRA,≤ 0.25
10,QDSF,≤ 0.25
11,YELF,0.264
12,YHLM,0.877
13,YELM,13.8
14,SHLM,19.3
15,AILM,5.76
16,AHLM,12.1
17,AYLM,≤ 0.25
18,SHLA,3.56
19,WNLM,≤ 0.25
20,FTLM,8.49
21,ANLM,13.3
22,SHGM,≤ 0.25
